Shiga toxin inh – inhibitors of Shiga toxin in Vero cells. actives 9.2% (n = 290,000). Vero cells, Shiga toxin protein synthesis inhibition reporter. inhibition, % at 38.7 µM. AID 2315; in the data active means inhibition mostly above about 28%, no sharp cut-off; inactive means mostly below about 43%
HCMV inh – human cytomegalovirus inhibition; HFF cells, HCMV-luciferase reporter, 72 h; stronger effect = lower value; activity change, negative = inhibition, % at 57.5 µM; actives 4.5% (n = 410,000); AID 1259415; in the data active means activity change below about -60%; inconclusive means no clear call, values can overlap the other calls; inactive means above about -39%
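HFF cells seeded 16 h at 37C, treated with compounds, infected with luciferase-reporter HCMV at MOI 1 PFU/cell; luciferase read at 72 h post infection, normalized to buffer-only and Salinomycin controls.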
Pf growth 48h – inhibits P. falciparum growth in the first generation, 48 h. AID 504832. actives 5.9% (n = 310,000). P. falciparum luciferase growth in erythrocytes, 48 h. Potency, µM (highest dose often 28.7 µM), actives largely listed as inhibitors
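Luciferase-expressing P. falciparum in infected erythrocytes (2% hematocrit, 0.1% parasitemia final) in RPMI 1640/0.5% Albumax were exposed to compound for 48 hours at 37 C, 5% CO2; growth read as luminescence.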
CHX counter – counter-screen hit for Shiga toxin inhibitors, cycloheximide; cell reporter, cycloheximide protein synthesis inhibition counterscreen; max response, %; actives 12% (n = 300,000); AID 2314; in the data active means max response mostly above about 13%, no sharp cut-off; inactive means mostly below about 14%; further: read at 38.3 µM for the half of the compounds with a filed dose
Pf growth 96h – inhibits malaria parasite growth, 96 h; AID 504834; Potency, µM (doses to about 28.7 µM), most hits filed as inhibitors; actives 6.9% (n = 320,000); P. falciparum luciferase reporter growth, 96 h
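Delayed-death screen, second-generation endpoint: infected erythrocytes, 2% hematocrit, 0.05% parasitemia final; 96 hours at 37 C, 5% CO2; luciferase detection reagent; luminescence decrease equals reduced growth.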
Hits are given with their value; – = inactive; ? = inconclusive; · = no result given; [ ] = remark or other dose. Sampled rows, rich in hits. Any-hit rate of the full collection: about 20%. Unless noted, the call rests on the fitted dose curve; in most records, active means well fitted inhibition curve with a large enough effect; inconclusive means small, poorly fitted or top-dose-only effect, or another doubt; inactive means no such curve, though single readings can be large or run the other way.

SMILES	Shiga toxin inh	HCMV inh	Pf growth 48h	CHX counter	Pf growth 96h
Cc1ccc(CNc2ncnc3cc(Cl)ccc23)cc1	–	?	?	–	?
COC(=O)C[C@H](NC(=O)Cn1cnc(C(=O)Nc2ccc(C)c(C)c2)n1)C(=O)OC	·	-65.1	·	·	·
CCN1CCN(c2ccc(NC(=O)c3ccc(Cl)c(S(=O)(=O)N4CCCC4)c3)cc2)CC1	·	–	10µM	·	?
CCOc1ccc(C2CC(=O)NC2=O)cc1 (centres undefined)	–	–	–[0.00184 µM]	–	–
CC(C)c1ccc(S(=O)(=O)N2CCN(C(C)C(=O)N3CCCC3)CC2)cc1 (centres undefined)	·	-70.0	?	·	11.7µM
CCc1ccc(NC(=S)NCc2cccnc2)cc1	–	–	–	–	–
Cc1cc(C(F)(F)F)c2c(C)nn(-c3ccccc3)c2n1	·	–	·	·	·
COc1ccc(NC(=O)c2ccc([N+](=O)[O-])s2)c([N+](=O)[O-])c1	46	-85	–	–	?
Cc1cc(NC(=O)c2cc(-c3ccc(Cl)cc3)on2)n(-c2ccccc2)n1	·	–	·	·	·
CN(C)CCCn1c2c(c(SCC(=O)Nc3cccc4ccccc34)nc1=O)CCCC2	·	–	?	·	?
CC(C)Cn1c(=O)c2ccccc2n2c(CCC(=O)N3CCN(c4ccccc4)CC3)nnc12	·	–	·	·	·
Cc1ccc2nc(Nc3nc(CSc4nnc(C)s4)cc(=O)[nH]3)nc(C)c2c1	–	-81	?	–	3.3µM
Cc1cccc(NC(=O)Cn2nnc(C(=O)NCc3cccs3)c2N)c1	·	–	·	·	·
O=C(Nc1ccc2c(c1)OCCO2)C1c2ccccc2OCC(=O)N1CC(F)(F)F (centres undefined)	·	–	·	·	·
CCOC(=O)c1cc2c(=O)n3cccc(C)c3nc2n(Cc2ccco2)c1=NC(=O)c1ccccc1	–	?	?	–	12µM
O=C(Nc1ccc(OCC(F)(F)C(F)F)c(C(F)(F)F)c1)c1ccccc1	·	–	·	·	·
Cc1ccc(C)c(CN2C(=O)c3ccccc3S(=O)c3ccc(C(=O)N4CCN(c5ccccn5)CC4)cc32)c1 (centres undefined)	–	-98.2	11.7µM	–	?
COc1cc(C(C)=O)ccc1OCc1cc(C(=O)N2CCSCC2)no1	–	–	–	–	?
Cc1csc(NC(=O)CSC2=NCCS2)n1	–	–	–	37	?
O=C(Nc1ccccc1)c1oc2ccccc2c1NC(=O)C1CC1	–	?	–	–	–
COc1ccc(/C=N/Nc2nc(NCc3ccco3)nc(Nc3ccc(OC)cc3)n2)cc1	–	?	14.7µM	–	?
O=c1oc2ccccc2cc1-c1nc2ccccc2o1	71	–	–	38	–
O=C(NCc1cccs1)C1CCC(=O)N(Cc2cccc(C(F)(F)F)c2)C1 (centres undefined)	–	–	?	39	?
COC(=O)c1ccccc1NC(=O)CCCn1c(=O)c2cccn2c2cccnc21	·	–	·	·	·
CCCCOc1ccc(-c2ncc([N+](=O)[O-])cn2)cc1	–	–	–	–	–
SMILES	Shiga toxin inh	HCMV inh	Pf growth 48h	CHX counter	Pf growth 96h
Fc1cc(NCc2ccccc2)nc(NCc2ccccc2)n1	60	–	–	53	?
COc1ccc(S(=O)(=O)N2CCN(Cc3cccc(OC)c3OC)CC2)cc1	·	–	–	–	–
COc1ccc(NC2CCCN(C(=O)CCN3Cc4ccccc4C3=O)C2)cc1 (centres undefined)	–	–	–	–	8.3µM
CCOC(=O)/C(O)=C(\C#N)c1nc2ccccc2[nH]1	–	-64.0	–	–	–
C#CC[N+](C)(C)CCCCCCCCCC	–	-98	0.93µM	–	?
CCOC(=O)Nc1nc2ccccc2s1	66	–	–	31	·
CCN(CC)c1ccc(/C=C/C(=O)c2ccc(Br)cc2)cc1	–	–	–	14	–
O=c1c2ccccc2ncn1CCOc1ccccc1[N+](=O)[O-]	–	–	–	26	–
